This note sets out measurements from PubChem BioAssay (NCI).

Molecules are shown by their SMILES. Compounds without any hit were thinned out: in the full panel of roughly 83,000, 20% have a hit.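 48-hour exposure, single concentration, 96-well plates; percent growth endpoint where 0 means no net growth. Active: below 10.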 Unmarked numbers belong to inactive results. Active and inactive are the calls of the source.

Among the test systems are SK-MEL-2 melanoma; EKVX NSCLC; SN12C renal; UO-31 renal; TK-10 renal; ACHN renal; CAKI-1 renal; A498 renal; CCRF-CEM leukemia; MOLT-4 leukemia; SR leukemia; RPMI-8226 leukemia; OVCAR-8 ovarian; OVCAR-5 ovarian; OVCAR-4 ovarian; SK-OV-3 ovarian; IGROV1 ovarian; OVCAR-3 ovarian; HS 578T breast; NCI/ADR-RES ovarian.
Holding throughout (assay): NCI-60 one-dose screen, 48 h (100 = growth as untreated, 0 = no growth, -100 = all killed)
What all share (details): 10 µM unless noted

Regarding `Nc1nc2cc(-c3ccc4ncnc(NCc5ccccc5)c4c3)ccc2o1`, the growth in the assay with SK-MEL-2 melanoma is 42.2%; in the assay on EKVX NSCLC it was 0.598% (active); with SN12C renal, -33.7% (active); in the assay with UO-31 renal, -73.4% (active); in the assay with TK-10 renal it was -28.5% (active); in the assay with ACHN renal, -62.4% (active). Also, the growth with CAKI-1 renal was -24.9% (active); in the assay with A498 renal it was 41.6%; in the assay on CCRF-CEM leukemia, 29.6%; with MOLT-4 leukemia, -20.1% (active); with SR leukemia it was -44.9% (active); in the assay with RPMI-8226 leukemia it was 10.6%. The growth in the assay with OVCAR-8 ovarian is 2.26% (active); with OVCAR-5 ovarian, 22.1%; in the assay with OVCAR-4 ovarian, -75.2% (active); in the assay with SK-OV-3 ovarian, -5.93% (active); in the assay on IGROV1 ovarian, -68.5% (active); in the assay on OVCAR-3 ovarian it was -31.5% (active). The growth in the assay on HS 578T breast was -34.8% (active); in the assay with NCI/ADR-RES ovarian it was 2.3% (active).

As for `COc1ccc(N=Nc2c(N)nn3c(-c4ccc(F)cc4)ccnc23)cc1`, the growth with SK-MEL-2 melanoma is 102%; with EKVX NSCLC, 80.4%; in the assay on SN12C renal, 89%; with UO-31 renal, 99.6%; with TK-10 renal, 106%; in the assay on ACHN renal, 110%. Further, the growth with CAKI-1 renal is 94.5%; with A498 renal, 108%; in the assay on CCRF-CEM leukemia, 59.9%; in the assay with MOLT-4 leukemia, 85.5%; in the assay with SR leukemia, 3.18% (active); in the assay on RPMI-8226 leukemia it was 95.5%. For the same molecule, the growth in the assay on OVCAR-8 ovarian was 73.1%; in the assay on OVCAR-5 ovarian it was 80%; with OVCAR-4 ovarian, 26.1%; in the assay with SK-OV-3 ovarian, 113%; with IGROV1 ovarian, 99.9%; with OVCAR-3 ovarian, 79.6%. For the same molecule, the growth was 107% in the assay on HS 578T breast and 74.3% with NCI/ADR-RES ovarian.

Turning to `CCc1ccccc1NC(=O)N/C(N)=N/c1nc2ccccc2s1`, the growth with SK-MEL-2 melanoma was 10.6%; in the assay on EKVX NSCLC, 27.6%; with SN12C renal, 0.486% (active); with UO-31 renal, 34.7%; in the assay on TK-10 renal, 19.8%; in the assay with ACHN renal, 1.6% (active). The growth with CAKI-1 renal was 4.86% (active); with A498 renal it was 60.3%; in the assay on CCRF-CEM leukemia it was 4.47% (active); with MOLT-4 leukemia it was 6.27% (active); in the assay with SR leukemia it was 7.38% (active); with RPMI-8226 leukemia it was 15.7%. For the same molecule, the growth with OVCAR-8 ovarian was -26.6% (active); in the assay on OVCAR-5 ovarian, 0.307% (active); in the assay on OVCAR-4 ovarian, 16.7%; in the assay with SK-OV-3 ovarian, 7.32% (active); with IGROV1 ovarian, 20%; in the assay with OVCAR-3 ovarian it was -30.2% (active). In addition, the growth with HS 578T breast was 27.1%; in the assay on NCI/ADR-RES ovarian it was -30.4% (active).

Regarding `CN(C)c1nc(NCCNS(=O)(=O)c2ccc(C(=O)/C=C/c3ccccc3)cc2)nc(N2CCOCC2)n1`, the growth was 97.6% with SK-MEL-2 melanoma; 77.6% with EKVX NSCLC; 79.8% in the assay on SN12C renal; 70.9% with UO-31 renal; 108% in the assay on TK-10 renal; 87% with ACHN renal. For the same molecule, the growth was 68.5% with CAKI-1 renal; 77.2% in the assay with A498 renal; 55.1% with CCRF-CEM leukemia; 13.9% in the assay with MOLT-4 leukemia; -42.7% (active) in the assay with SR leukemia; 0.0245% (active) in the assay on RPMI-8226 leukemia. Besides, the growth in the assay on OVCAR-8 ovarian is 83.4%; in the assay with OVCAR-5 ovarian, 93.6%; with OVCAR-4 ovarian, 88.3%; in the assay with SK-OV-3 ovarian, 97.7%; in the assay on IGROV1 ovarian, 80.5%; in the assay on OVCAR-3 ovarian, 111%. For the same molecule, the growth is 76.1% with HS 578T breast and 82.4% with NCI/ADR-RES ovarian.

On to `C#CCN(C)CCCOc1ccc(N(C)C(=O)c2cc(C(C)C)c(O)cc2O)cc1Cl`, for which the growth in the assay on SK-MEL-2 melanoma was -6.01% (active); in the assay on EKVX NSCLC, 15.9%; with SN12C renal, 11.5%; in the assay with UO-31 renal it was 16.5%; in the assay on TK-10 renal, 21.4%; in the assay with ACHN renal it was 15.7%. For the same molecule, the growth was 16.6% in the assay with CAKI-1 renal; 39.7% with A498 renal; 13.9% in the assay with CCRF-CEM leukemia; -14% (active) in the assay on MOLT-4 leukemia; -13.5% (active) with SR leukemia; 8.9% (active) with RPMI-8226 leukemia. Besides, the growth in the assay on OVCAR-8 ovarian is 9.81% (active); in the assay on OVCAR-5 ovarian it was 29.4%; in the assay with OVCAR-4 ovarian, 36.1%; with SK-OV-3 ovarian, 16.2%; with IGROV1 ovarian it was 11.4%; in the assay on OVCAR-3 ovarian it was 30.7%. The growth with HS 578T breast was 26.3%; in the assay with NCI/ADR-RES ovarian it was -5.62% (active).

Consider `Fc1cccc(CNc2nc(SCCN3CCOCC3)nc3c2cnn3CC(Cl)c2ccc(Br)cc2)c1` (stereo not given), for which the growth in the assay with SK-MEL-2 melanoma was 13.5%; in the assay with EKVX NSCLC, 41.1%; with SN12C renal, 36.5%; in the assay with UO-31 renal, -3.52% (active); in the assay with TK-10 renal it was 46.7%; in the assay with ACHN renal it was 17.3%. The growth with CAKI-1 renal was 26.7%; in the assay on A498 renal, 57.2%; with CCRF-CEM leukemia it was 6.67% (active); with MOLT-4 leukemia it was -23.8% (active); with SR leukemia, -18.1% (active); in the assay with RPMI-8226 leukemia, 2.98% (active). In addition, the growth is 32.6% in the assay on OVCAR-8 ovarian; 59.9% in the assay with OVCAR-5 ovarian; 27.3% with OVCAR-4 ovarian; 51.3% in the assay with SK-OV-3 ovarian; 52.2% with IGROV1 ovarian; 49.7% with OVCAR-3 ovarian. The values for the growth in the assay with HS 578T breast and in the assay with NCI/ADR-RES ovarian were 19.2% and 23%, respectively.

Consider `COc1nc(N)ncc1-c1ccc2ncnc(N3CCc4cc(F)c(Cl)cc43)c2c1`, for which the growth with SK-MEL-2 melanoma was 25.7%; in the assay with EKVX NSCLC, 24.2%; with SN12C renal, -40.9% (active); with UO-31 renal it was -32.4% (active); in the assay on TK-10 renal it was -50% (active); in the assay on ACHN renal, -84.7% (active). In addition, the growth in the assay with CAKI-1 renal is 4.22% (active); in the assay on A498 renal, -15.6% (active); in the assay on CCRF-CEM leukemia it was 61.6%; in the assay on MOLT-4 leukemia, 62.9%; with SR leukemia, -11.2% (active); in the assay on RPMI-8226 leukemia, 14%. Also, the growth was -24.1% (active) with OVCAR-8 ovarian; -2.67% (active) in the assay with OVCAR-5 ovarian; -84.5% (active) in the assay with OVCAR-4 ovarian; -36.6% (active) with SK-OV-3 ovarian; -45.3% (active) with IGROV1 ovarian; -24.7% (active) in the assay on OVCAR-3 ovarian. The growth in the assay on HS 578T breast is 7.35% (active); in the assay on NCI/ADR-RES ovarian, 18.9%.
